Assay results published in PubChem BioAssay (EPA / NIEHS).
Inconclusive results are not listed. Active and inactive are the calls of the source. How the source made its calls, unless noted: active means hit-call score of the fitted dose curve at least 0.9, where 1 is the maximum; inactive means score below 0.9.

Key:
[1] = BSK_3C_uPAR: BioMAP Diversity Plus: 3C Assay for Urokinase-type plasminogen activator receptor (uPAR) Biomarker Activity (AID 2282998); details: BioMAP 3C HUVEC, uPAR biomarker ELISA; actives raise or lower the signal
How it was run: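 Values derive from bidirectional curve fitting relative to DMSO, which served as baseline of activity. uPAR was measured by ELISA in human umbilical vein endothelial primary cultures 24 h after compound addition.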

[2] = BSK_3C_VCAM1: BioMAP Diversity Plus: 3C Assay for Vascular cell adhesion molecule 1 (VCAM1) Biomarker Activity (AID 2282999); details: BioMAP 3C HUVEC, VCAM1 ELISA, cytokine-stimulated; actives raise or lower the signal
How it was run: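 Endothelial cells from human umbilical vein are treated with test chemical. At 24 h, VCAM-1 is measured by ELISA, and responses in either direction are fitted relative to DMSO.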

[3] = BSK_4H_Eotaxin3: BioMAP Diversity Plus: 4H Assay for Eotaxin 3 Biomarker Activity (AID 2283000); details: primary human endothelial cells (HUVEC); actives raise or lower the signal;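 further: CCL26 protein level quantified by ELISA in parallel with SRB cytotoxicity check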
How it was run: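 HUVEC, 24 h post-dose, ELISA for Eotaxin-3/CCL26. Gain or loss of signal fitted bidirectionally vs DMSO baseline.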

[4] = read-out: Intercellular Adhesion Molecule 1 (ICAM1), ICAM1 (gene 3383); experiment: BSK_3C_ICAM1: BioMAP Diversity Plus: 3C Assay for Intercellular Adhesion Molecule 1 (ICAM1) Biomarker Activity (AID 2283003); details: primary human endothelial cells (HUVEC); actives raise or lower the signal
How it was run: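 Primary human umbilical vein endothelial cells in the BioMAP 3C system were exposed to chemicals for 24 h, then ICAM-1 was quantified by ELISA. Activity was fitted bidirectionally against the DMSO negative control baseline.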

[5] = target: Retinoic acid receptor alpha (Homo sapiens) (UniProt P10276); experiment: ATG_RARa_TRANS: Attagene TRANS-FACTORIAL HepG2 Assay for human Retinoic Acid Receptor alpha (RARa) (AID 2283005; active means hit-call score of the fitted dose curve at least 0.9, where 1 is the maximum;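 on AC50: potency for increased reporter signal meaning RARa activation over DMSO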)
How it was run: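 Reporter transcripts, measured by RT-PCR with fluorescent labeling and capillary electrophoresis after 24 h dosing, reflect activity of an exogenous human RARa–GAL4 fusion in transiently transfected HepG2. Fitted for increase relative to DMSO.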

[6] = BSK_3C_Proliferation: Cell Proliferation Assessment in the BioMAP Diversity Plus: 3C Assay (AID 2283006); details: primary human endothelial cells (HUVEC);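 on AC50: potency may reflect either rise or fall in cell number versus DMSO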
How it was run: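 Human umbilical vein endothelial cells were grown sub-confluent and exposed to chemical for 48 h, then fixed with 10% TCA and stained with 0.1% sulforhodamine B; absorbance at 560 nm gave relative cell number, fitted bidirectionally against DMSO baseline.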

[7] = target: Peroxisome proliferator-activated receptor gamma (Homo sapiens) (UniProt P37231); experiment: ATG_PPARg_TRANS: Attagene TRANS-FACTORIAL HepG2 Assay for human Peroxisome Proliferator-activated Receptor-gamma (PPARg) (AID 2283007; active means hit-call score of the fitted dose curve at least 0.9, where 1 is the maximum)
How it was run: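 HepG2 cells transiently transfected with multiplexed GAL4-UAS reporter units and exogenous chimeric NR-Gal4 proteins; reporter mRNA quantified after 24 h compound exposure by RT-PCR, fluorescent labelling, HpaI digestion and capillary electrophoresis; gain-of-signal fitted versus DMSO baseline.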

[8] = target: human RAR-related Orphan Receptor beta (RORb), RORB (gene 6096) (UniProt Q92753); experiment: ATG_RORb_TRANS: Attagene TRANS-FACTORIAL HepG2 Assay for human RAR-related Orphan Receptor beta (RORb) (AID 2283010; active means hit-call score of the fitted dose curve at least 0.9, where 1 is the maximum)
How it was run: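 HepG2 cells were transiently transfected with multiplexed GAL4-UAS reporter units expressing chimeric nuclear receptor–GAL4 proteins, then dosed for 24 h. Reporter mRNA was quantified by RT-PCR with fluorescent labelling and capillary electrophoresis; gain of signal was fitted relative to DMSO.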

[9] = target: Retinoic acid receptor RXR-alpha (Homo sapiens) (UniProt P19793); experiment: ATG_RXRa_TRANS: Attagene TRANS-FACTORIAL HepG2 Assay for human Retinoid X Receptor alpha (RXRa) (AID 2283012; active means hit-call score of the fitted dose curve at least 0.9, where 1 is the maximum)
How it was run: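 HepG2 cells transiently transfected with multiplexed GAL4-UAS reporter units and chimeric NR-GAL4 fusions, dosed 24 h. Reporter mRNA measured by RT-PCR, FAM labelling, HpaI digestion and capillary electrophoresis; gain-of-signal fitted relative to DMSO baseline.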

[10] = target: human Thyroid Receptor alpha (THRa1), THRA (gene 7067) (UniProt P10827); experiment: ATG_THRa1_TRANS: Attagene TRANS-FACTORIAL HepG2 Assay for human Thyroid Receptor alpha (THRa1) (AID 2283014; active means hit-call score of the fitted dose curve at least 0.9, where 1 is the maximum)
How it was run: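 HepG2 cells transiently transfected with multiplexed GAL4-UAS reporter units for exogenous chimeric THRa1-Gal4; reporter mRNA measured 24 h after dosing by RT-PCR, 6-FAM labelling, HpaI digestion and capillary electrophoresis. Gain-of-signal fitted versus DMSO baseline.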

[11] = read-out: E-selectin (Homo sapiens) (UniProt P16581); experiment: BSK_3C_Eselectin: BioMAP Diversity Plus: 3C Assay for Eselectin Biomarker Activity (AID 2283015); details: primary human endothelial cells (HUVEC); actives raise or lower the signal;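 further: cell surface E-selectin protein quantified by ELISA 24 h after dosing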
How it was run: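 Primary human umbilical vein endothelial cells (3C system) were dosed with chemical and cell-surface E-selectin measured by ELISA 24 h later. Bidirectional curve fitting used DMSO as negative control and baseline.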

[12] = read-out: Interleukin-1 alpha (IL1a), IL1A (gene 3552); experiment: BSK_BE3C_IL1a: BioMAP Diversity Plus: BE3C Assay for Interleukin-1 alpha (IL1a) Biomarker Activity (AID 2283016); details: primary human bronchial epithelial cells; actives raise or lower the signal
How it was run: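 Human primary bronchial epithelial cells (BE3C system) were dosed with compound and IL-1a measured by ELISA 24 h later. Activity was fitted bidirectionally against DMSO baseline; cytotoxicity was tracked in parallel cultures by SRB total-protein staining.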

[13] = read-out: Monocyte Chemoattractant Protein-1 (MCP1), CCL2 (gene 6347); experiment: BSK_3C_MCP1: BioMAP Diversity Plus: 3C Assay for Monocyte Chemoattractant Protein-1 (MCP1) Biomarker Activity (AID 2283017); details: primary human endothelial cells (HUVEC); actives raise or lower the signal
How it was run: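 Primary human umbilical vein endothelial cells (3C system) were exposed to test chemical for 24 h, after which MCP-1 was quantified by ELISA. Activity was fitted bidirectionally against DMSO as negative control and baseline.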

[14] = read-out: Monocyte Chemoattractant Protein-1 (MCP1), CCL2 (gene 6347); experiment: BSK_4H_MCP1: BioMAP Diversity Plus: 4H Assay for Monocyte Chemoattractant Protein-1 (MCP1) Biomarker Activity (AID 2283018); details: primary human endothelial cells (HUVEC); actives raise or lower the signal
How it was run: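 Human umbilical vein endothelial cells (4H system) dosed with chemical; MCP-1 measured by ELISA 24 h after dosing. Bidirectional curve fitting against DMSO negative control as baseline; parallel SRB total-protein staining tracks overt cytotoxicity.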

[15] = target: human Peroxisome Proliferator-activated Receptor alpha (PPARa), PPARA (gene 5465) (UniProt Q07869); experiment: ATG_PPARa_TRANS: Attagene TRANS-FACTORIAL HepG2 Assay for human Peroxisome Proliferator-activated Receptor alpha (PPARa) (AID 2283001; active means hit-call score of the fitted dose curve at least 0.9, where 1 is the maximum)
How it was run: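 Reporter transcripts from GAL4-UAS units in transfected HepG2 were quantified 24 h after dosing. Detection used reverse transcription, PCR, fluorescent primer extension and capillary electrophoresis, with DMSO as baseline.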

[16] = target: human Retinoic Acid Receptor beta (RARb), RARB (gene 5915) (UniProt P10826); experiment: ATG_RARb_TRANS: Attagene TRANS-FACTORIAL HepG2 Assay for human Retinoic Acid Receptor beta (AID 2283004; active means hit-call score of the fitted dose curve at least 0.9, where 1 is the maximum)
How it was run: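 HepG2 cells transiently transfected with multiplexed GAL4-UAS reporter units expressing chimeric NR–Gal4 fusions; 24 h compound exposure. Reporter mRNA quantified by RT-PCR, 6-FAM labelling, HpaI digestion and capillary electrophoresis; gain-of-signal fitted against DMSO baseline.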

[17] = target: Nuclear receptor subfamily 1 group I member 2 (Homo sapiens) (UniProt O75469); experiment: ATG_PXR_TRANS: Attagene TRANS-FACTORIAL HepG2 Assay for human Pregnane X Receptor (PXR) (AID 2283008; active means hit-call score of the fitted dose curve at least 0.9, where 1 is the maximum)
How it was run: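 HepG2 cells transiently transfected with multiple reporter units, here a PXR-GAL4 chimera driving a GAL4-UAS reporter; 24 h compound exposure. Reporter mRNA measured by RT-PCR, FAM labelling and capillary electrophoresis; gain of signal fitted against DMSO baseline.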

[18] = target: human Retinoic Acid Receptor gamma (RARg), RARG (gene 5916) (UniProt P13631); experiment: ATG_RARg_TRANS: Attagene TRANS-FACTORIAL HepG2 Assay for human Retinoic Acid Receptor gamma (RARg) (AID 2283009; active means hit-call score of the fitted dose curve at least 0.9, where 1 is the maximum)
How it was run: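 HepG2 cells transiently transfected with multiplexed reporter units expressing chimeric RARg-GAL4 and GAL4-UAS-driven reporters; 24 h compound exposure. Reporter mRNA quantified by RT-PCR with fluorescent labelling and capillary electrophoresis; gain-of-signal fitted relative to DMSO baseline.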

[19] = target: human Retinoid X Receptor beta (RXRb), RXRB (gene 6257) (UniProt P28702); experiment: ATG_RXRb_TRANS: Attagene TRANS-FACTORIAL HepG2 Assay for human Retinoid X Receptor beta (RXRb) (AID 2283013; active means hit-call score of the fitted dose curve at least 0.9, where 1 is the maximum)
How it was run: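 HepG2 cells transiently transfected with multiplexed reporter units driven by GAL4-UAS and exogenous chimeric NR-Gal4 proteins; treated 24 h. Reporter mRNA measured by RT-PCR, 6-FAM labelling and capillary electrophoresis; gain-of-signal fitted versus DMSO baseline.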

Measured: AC50

Sequence of Retinoic acid receptor RXR-alpha (Homo sapiens) (P19793 whole entry, looked up, the tested form may be a part): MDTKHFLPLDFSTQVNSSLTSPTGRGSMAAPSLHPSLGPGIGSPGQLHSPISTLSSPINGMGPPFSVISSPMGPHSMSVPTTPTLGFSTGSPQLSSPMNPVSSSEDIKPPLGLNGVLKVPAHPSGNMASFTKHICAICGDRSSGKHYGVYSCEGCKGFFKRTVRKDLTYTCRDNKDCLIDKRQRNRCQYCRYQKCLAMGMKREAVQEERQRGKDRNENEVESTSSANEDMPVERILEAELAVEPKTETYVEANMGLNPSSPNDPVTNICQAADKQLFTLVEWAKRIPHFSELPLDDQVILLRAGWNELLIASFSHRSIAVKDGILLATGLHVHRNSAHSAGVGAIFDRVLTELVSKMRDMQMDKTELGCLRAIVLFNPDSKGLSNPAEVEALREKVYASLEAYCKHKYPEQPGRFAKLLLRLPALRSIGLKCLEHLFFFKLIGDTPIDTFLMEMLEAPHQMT
Sequence of Peroxisome proliferator-activated receptor gamma (Homo sapiens) (P37231 whole entry, looked up, the tested form may be a part): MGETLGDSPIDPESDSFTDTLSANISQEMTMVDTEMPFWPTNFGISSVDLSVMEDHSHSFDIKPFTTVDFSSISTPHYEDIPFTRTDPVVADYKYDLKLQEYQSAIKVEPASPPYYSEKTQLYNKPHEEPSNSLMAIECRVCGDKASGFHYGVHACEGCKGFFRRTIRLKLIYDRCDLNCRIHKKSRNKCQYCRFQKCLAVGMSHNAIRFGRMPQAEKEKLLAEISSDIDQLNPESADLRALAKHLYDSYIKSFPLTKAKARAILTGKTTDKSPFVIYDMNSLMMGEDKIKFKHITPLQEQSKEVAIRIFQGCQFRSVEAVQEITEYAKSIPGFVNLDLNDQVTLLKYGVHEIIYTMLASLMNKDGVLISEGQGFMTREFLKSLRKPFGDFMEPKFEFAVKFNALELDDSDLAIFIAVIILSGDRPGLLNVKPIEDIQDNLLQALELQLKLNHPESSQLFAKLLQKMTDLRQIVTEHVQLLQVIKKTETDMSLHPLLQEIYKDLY
Sequence of human Thyroid Receptor alpha (THRa1), THRA (gene 7067) (P10827 whole entry, looked up, the tested form may be a part): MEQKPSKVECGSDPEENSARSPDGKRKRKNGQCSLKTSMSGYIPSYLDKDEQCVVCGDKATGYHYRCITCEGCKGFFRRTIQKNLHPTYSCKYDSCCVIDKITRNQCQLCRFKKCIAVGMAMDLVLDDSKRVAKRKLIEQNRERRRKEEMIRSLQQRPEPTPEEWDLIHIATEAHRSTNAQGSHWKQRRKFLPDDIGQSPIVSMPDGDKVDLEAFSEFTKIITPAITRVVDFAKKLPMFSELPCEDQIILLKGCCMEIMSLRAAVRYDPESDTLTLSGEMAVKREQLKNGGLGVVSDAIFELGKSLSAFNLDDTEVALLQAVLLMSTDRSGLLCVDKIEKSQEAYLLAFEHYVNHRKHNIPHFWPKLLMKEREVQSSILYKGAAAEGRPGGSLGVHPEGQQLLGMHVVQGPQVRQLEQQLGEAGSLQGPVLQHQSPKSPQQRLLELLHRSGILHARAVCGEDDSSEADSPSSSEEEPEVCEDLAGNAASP
Sequence of human Retinoic Acid Receptor gamma (RARg), RARG (gene 5916) (P13631 whole entry, looked up, the tested form may be a part): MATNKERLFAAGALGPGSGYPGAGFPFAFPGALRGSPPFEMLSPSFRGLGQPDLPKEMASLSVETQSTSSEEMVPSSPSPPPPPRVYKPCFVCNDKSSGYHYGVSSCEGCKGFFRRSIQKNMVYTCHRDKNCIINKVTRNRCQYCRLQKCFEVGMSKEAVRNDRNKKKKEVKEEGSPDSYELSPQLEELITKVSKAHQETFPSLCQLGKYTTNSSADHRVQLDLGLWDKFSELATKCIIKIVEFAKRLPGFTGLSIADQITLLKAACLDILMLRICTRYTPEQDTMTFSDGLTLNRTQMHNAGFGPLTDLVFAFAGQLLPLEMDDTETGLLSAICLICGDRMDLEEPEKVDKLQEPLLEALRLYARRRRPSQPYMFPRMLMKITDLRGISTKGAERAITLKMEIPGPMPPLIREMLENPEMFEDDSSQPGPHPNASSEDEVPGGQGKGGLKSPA
Sequence of human Peroxisome Proliferator-activated Receptor alpha (PPARa), PPARA (gene 5465) (Q07869 whole entry, looked up, the tested form may be a part): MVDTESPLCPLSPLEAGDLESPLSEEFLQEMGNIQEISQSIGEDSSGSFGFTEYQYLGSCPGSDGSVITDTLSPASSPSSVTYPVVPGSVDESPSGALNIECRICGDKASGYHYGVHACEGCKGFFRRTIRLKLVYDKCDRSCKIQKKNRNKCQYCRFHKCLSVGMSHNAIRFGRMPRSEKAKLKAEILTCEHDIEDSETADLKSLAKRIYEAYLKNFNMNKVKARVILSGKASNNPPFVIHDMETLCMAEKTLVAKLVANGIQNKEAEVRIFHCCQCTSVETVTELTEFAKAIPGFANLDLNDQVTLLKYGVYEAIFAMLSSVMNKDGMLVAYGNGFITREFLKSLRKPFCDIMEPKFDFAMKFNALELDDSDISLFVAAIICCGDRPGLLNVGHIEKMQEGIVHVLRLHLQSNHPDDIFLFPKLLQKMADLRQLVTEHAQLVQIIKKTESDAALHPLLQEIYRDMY
Sequence of E-selectin (Homo sapiens) (P16581 whole entry, looked up): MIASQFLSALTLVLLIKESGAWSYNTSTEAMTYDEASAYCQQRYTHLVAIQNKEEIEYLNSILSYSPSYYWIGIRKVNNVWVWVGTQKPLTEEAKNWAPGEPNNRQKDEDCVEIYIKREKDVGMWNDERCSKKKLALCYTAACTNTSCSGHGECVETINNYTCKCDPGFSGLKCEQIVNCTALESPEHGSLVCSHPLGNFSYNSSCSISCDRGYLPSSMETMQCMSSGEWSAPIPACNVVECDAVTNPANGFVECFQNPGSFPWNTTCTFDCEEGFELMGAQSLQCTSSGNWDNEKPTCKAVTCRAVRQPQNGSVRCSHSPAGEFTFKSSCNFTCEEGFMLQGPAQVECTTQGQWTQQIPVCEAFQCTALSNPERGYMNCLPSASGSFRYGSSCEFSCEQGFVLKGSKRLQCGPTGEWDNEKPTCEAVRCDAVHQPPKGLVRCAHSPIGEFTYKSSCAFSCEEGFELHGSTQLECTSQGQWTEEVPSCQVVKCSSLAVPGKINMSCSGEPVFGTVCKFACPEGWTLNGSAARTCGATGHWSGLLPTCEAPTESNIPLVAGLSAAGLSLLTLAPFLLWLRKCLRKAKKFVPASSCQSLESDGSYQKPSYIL
Sequence of human RAR-related Orphan Receptor beta (RORb), RORB (gene 6096) (Q92753 whole entry, looked up, the tested form may be a part): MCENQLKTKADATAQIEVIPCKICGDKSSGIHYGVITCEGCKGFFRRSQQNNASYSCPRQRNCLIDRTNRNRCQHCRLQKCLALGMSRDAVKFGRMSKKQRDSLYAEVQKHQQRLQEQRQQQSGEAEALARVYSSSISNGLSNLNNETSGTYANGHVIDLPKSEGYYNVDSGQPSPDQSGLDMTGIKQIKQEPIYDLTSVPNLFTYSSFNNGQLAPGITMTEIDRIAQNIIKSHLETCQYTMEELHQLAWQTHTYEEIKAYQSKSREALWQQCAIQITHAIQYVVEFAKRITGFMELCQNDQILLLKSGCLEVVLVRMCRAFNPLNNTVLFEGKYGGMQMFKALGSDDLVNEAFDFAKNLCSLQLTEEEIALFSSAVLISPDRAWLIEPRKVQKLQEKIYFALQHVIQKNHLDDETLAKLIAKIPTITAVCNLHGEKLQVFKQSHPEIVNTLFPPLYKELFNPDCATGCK
Sequence of Retinoic acid receptor alpha (Homo sapiens) (P10276 whole entry, looked up, the tested form may be a part): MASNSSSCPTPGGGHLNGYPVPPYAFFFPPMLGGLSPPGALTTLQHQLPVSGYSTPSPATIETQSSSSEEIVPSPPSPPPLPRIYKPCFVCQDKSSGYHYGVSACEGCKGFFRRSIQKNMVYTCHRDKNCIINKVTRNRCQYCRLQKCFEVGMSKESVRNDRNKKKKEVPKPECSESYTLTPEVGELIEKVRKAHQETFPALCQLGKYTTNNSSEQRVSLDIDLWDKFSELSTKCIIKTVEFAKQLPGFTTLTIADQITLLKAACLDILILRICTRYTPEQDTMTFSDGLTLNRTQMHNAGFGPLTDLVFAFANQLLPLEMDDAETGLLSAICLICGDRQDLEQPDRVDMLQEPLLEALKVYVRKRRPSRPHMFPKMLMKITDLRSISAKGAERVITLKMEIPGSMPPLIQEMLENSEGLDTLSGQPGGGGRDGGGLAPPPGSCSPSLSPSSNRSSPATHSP
Sequence of human Retinoid X Receptor beta (RXRb), RXRB (gene 6257) (P28702 whole entry, looked up, the tested form may be a part): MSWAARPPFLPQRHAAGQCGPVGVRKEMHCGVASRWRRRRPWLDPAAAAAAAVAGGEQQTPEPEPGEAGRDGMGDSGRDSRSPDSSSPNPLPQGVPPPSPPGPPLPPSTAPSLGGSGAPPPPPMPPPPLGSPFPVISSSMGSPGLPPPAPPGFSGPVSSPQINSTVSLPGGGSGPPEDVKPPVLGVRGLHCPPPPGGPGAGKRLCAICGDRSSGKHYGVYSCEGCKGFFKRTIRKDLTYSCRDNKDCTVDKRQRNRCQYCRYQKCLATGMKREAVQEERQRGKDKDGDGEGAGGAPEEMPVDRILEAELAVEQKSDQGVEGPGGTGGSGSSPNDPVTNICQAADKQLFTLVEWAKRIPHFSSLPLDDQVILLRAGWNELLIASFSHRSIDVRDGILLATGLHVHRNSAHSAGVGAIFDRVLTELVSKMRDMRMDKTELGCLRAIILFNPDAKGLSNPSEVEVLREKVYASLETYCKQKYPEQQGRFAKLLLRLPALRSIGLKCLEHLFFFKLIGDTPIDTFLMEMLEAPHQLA
Sequence of human Retinoic Acid Receptor beta (RARb), RARB (gene 5915) (P10826 whole entry, looked up, the tested form may be a part): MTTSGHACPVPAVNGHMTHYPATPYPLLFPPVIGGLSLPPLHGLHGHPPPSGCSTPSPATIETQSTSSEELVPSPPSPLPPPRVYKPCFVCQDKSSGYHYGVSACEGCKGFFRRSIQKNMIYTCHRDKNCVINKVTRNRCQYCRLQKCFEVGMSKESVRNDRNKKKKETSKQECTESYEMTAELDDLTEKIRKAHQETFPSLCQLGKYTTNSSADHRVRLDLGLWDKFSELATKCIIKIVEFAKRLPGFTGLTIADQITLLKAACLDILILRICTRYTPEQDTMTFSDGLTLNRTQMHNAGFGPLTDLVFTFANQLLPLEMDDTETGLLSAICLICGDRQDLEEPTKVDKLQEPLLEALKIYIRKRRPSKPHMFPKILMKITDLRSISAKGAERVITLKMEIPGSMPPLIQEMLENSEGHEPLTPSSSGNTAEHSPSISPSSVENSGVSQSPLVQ

CCNC(=O)NC(=O)C(C#N)=NOC
inactive: [1] | [2] | [3] | [4] | [5] | [6] | [7] | [8] | [9] | [10] | [11] | [12] | [13] | [14]

O=C(O)c1c(Cl)ccc2cc(Cl)cnc12
inactive: [1] | [2] | [3] | [15] | [4] | [6] | [7] | [10] | [11] | [12] | [13] | [14]

Nc1cnn(-c2ccccc2)c(=O)c1Cl
inactive: [1] | [2] | [3] | [15] | [4] | [6] | [8] | [9] | [10] | [11] | [12] | [13] | [14]
active: [7] 22.4 µM

CC1(C)CCC(=Cc2ccc(Cl)cc2)C1(O)Cn1cncn1 (stereo not drawn)
inactive: [1] | [2] | [3] | [4] | [16] | [5] | [6] | [7] | [18] | [9] | [19] | [11] | [12] | [13] | [14]
active: [17] 9.33 µM

Nc1c(Cl)c(Cl)nc(C(=O)O)c1Cl
inactive: [1] | [2] | [3] | [15] | [4] | [6] | [7] | [9] | [19] | [10] | [11] | [12] | [13] | [14]

CCNP(=S)(OC)O/C(C)=C/C(=O)OC(C)C (stereo not drawn)
inactive: [1] | [2] | [3] | [4] | [16] | [6] | [17] | [18] | [19] | [11] | [12] | [13] | [14]
active: [5] 22.1 µM | [7] 29.6 µM

CC(C)Nc1nc(Cl)nc(NC(C)C)n1
inactive: [1] | [2] | [3] | [4] | [6] | [7] | [17] | [9] | [19] | [10] | [11] | [12] | [13] | [14]

CCSC(=O)N1CCCCCC1
active: [17] 84.4 µM
inactive: [1] | [2] | [3] | [4] | [16] | [5] | [6] | [7] | [18] | [8] | [9] | [19] | [11] | [12] | [13] | [14]

CC(C)NC(=O)N1CC(=O)N(c2cc(Cl)cc(Cl)c2)C1=O
inactive: [2] | [3] | [4] | [6] | [9] | [12] | [13] | [14]
active: [1] 32.8 µM | [7] 23.4 µM | [17] 10.6 µM

COC(=O)N(C(=O)N1CO[C@@]2(C(=O)OC)Cc3cc(Cl)ccc3C2=N1)c1ccc(OC(F)(F)F)cc1
active: [6] 5.55 µM | [17] 5.9 µM | [14] 6.07 µM
inactive: [1] | [2] | [3] | [4] | [7] | [18] | [8] | [9] | [19] | [10] | [11] | [12] | [13]

COc1ccc(-c2ccccc2)cc1NNC(=O)OC(C)C
active: [7] 50 µM
inactive: [1] | [2] | [3] | [4] | [16] | [6] | [17] | [8] | [9] | [19] | [11] | [12] | [13] | [14]
